About 83,000 compounds went through this panel and 20% of them were active in at least one assay; those are over-represented in the sample as a whole.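 The endpoint reported here, percent growth, reads 100 for growth as untreated, 0 for no net growth and -100 for all cells dead.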 A number with no mark means an inactive call. Active and inactive are the calls of the source. Rule for the calls: active = growth percent below 10; inactive = the rest.

The test system of the assay is NCI-H23 lung. The experiment in a line: NCI-60 one-dose screen, 48 h (100 = growth as untreated, 0 = no growth, -100 = all killed). Conditions: 10 µM unless noted.
On to `COc1ccc(NC(=O)c2sc3nc(C)c(C(=O)/C=C/c4cccc(OC)c4)cc3c2N)cc1`, for which the growth is 54.6%.
The figure for `Nc1nc2c([nH]1)c1[nH]c3ccccc3c1c1[nH]c3ccccc3c21` is 63.5%; for `Cc1ccc(-c2nc3nc(-c4ccc(F)cc4)nc(N4CCNCC4)c3o2)cc1` it is 94.4%; for `COc1ccc(OC)c(C(=O)/C=C/c2cc3c(c(OC)c2OC)OCO3)c1` it is 57.8%.
Turning to `CN1C(=O)/C(=C/c2ccc(C(=O)Nc3ncc(Cc4ccc(Cl)cc4)s3)cc2)SC1=S`, the growth is 65.7%.
The figure for `O=C(OCc1ccc2c(Cl)cc(Cl)c(O)c2n1)n1cncn1` is 44.5%; for `C[C@]12C=CC(=O)C=C1CCC1C2[C@@H](O)C[C@@]2(C)C1CC[C@]2(O)C(=O)COC(=O)CCC(=O)O` (stereo not given in full) it is 106%; for `COc1ccc2c(c1)c(-c1noc(C(=O)c3cn(C)c4ccc(Br)cc34)n1)cn2C` it is 99.3%.
The figure for `COc1ccc(/C=N/C2=C(C#N)C(c3cccc(Cl)c3)c3c(ccc4ccccc34)O2)cc1` (stereo not given) is 53.5%.
The figure for `Cc1ccccc1Cn1cnc2ccc(-c3cc(NC(=O)c4ccc(NC5CCN(C)CC5)cc4)n[nH]3)cc21` is 75%; for `O=C1CC(N2C(=O)/C(=C/C(Cl)=C\c3ccc([N+](=O)[O-])cc3)SC2=S)C(=O)N1c1ccc(Cl)cc1` (stereo not given) it is 17.3%; for `CCN(CC)CCOc1ccc(-c2c(-c3ccccc3)c(=O)oc3ccccc23)cc1` it is 94.8%.
For the compound `CCNC(=O)c1[nH]cc(-c2ccccc2)c1-c1cc(OC)c2c(c1OC)OCO2`, the growth is 93.8%.
Then `Cc1cc(=O)[nH]c2c(C#N)cnn12`, with 102%.
In the case of `COCCn1c(-c2csc(-c3cn(C)c4ccc(OC)cc34)n2)cc2cccnc21`, the growth was 63.8%.
The figure for `COC(=O)[C@]1(C)CCC[C@]2(C)[C@H]3C[C@H]4C(C(C)C)=C[C@]3(CC[C@H]21)[C@H]1[C@@H]4[C@@H](OCCC#N)CC[C@@H]1OCCC#N` is 46.3%; for `O=C(NCCCCNC(=O)OCc1ccc2c(Cl)cc(Cl)c(O)c2n1)OCc1ccc2c(Cl)cc(Cl)c(O)c2n1` it is 24.6%; for `COC(=O)c1c2c(c(C)[n+]([O-])c1C)C(=O)C=C(NCc1ccc(Br)cc1)C2=O` it is -44.8% (active).
Then `CCCCCCNC(=O)Oc1ccc(/C(=C(/C)Cc2ccc(OC)cc2)c2ccc(OCCCN(C)C)cc2)cc1`, with 70.7%.
On to `CCCCCCC1(C)NCCO1` (stereo not given), for which the growth is 99.1%.
For `CC[C@]12C=CCN3CC[C@@]4(c5cc(NC(=O)CCC(=O)OCc6cn(Cc7ccc(F)cc7)nn6)c(OC)cc5N(C)[C@H]4[C@@](O)(C(=O)OC)[C@@H]1OC(C)=O)[C@@H]32`, the growth was 97.2%.
The figure for `Oc1c(Cl)cc(Cl)c2ccc(Cn3cc(-c4cc(C(F)(F)F)cc(C(F)(F)F)c4)nn3)nc12` is 77.3%; for `O=C1C(Cl)=C(Oc2ccccc2)C(=O)c2ccccc21` it is 85.9%.
`COc1ccccc1Nc1nc2c(s1)C1=CC[C@H]3[C@@H]4CC[C@H]([C@H](C)CCCC(C)C)[C@@]4(C)CC[C@@H]3[C@@]1(C)CC2`: the growth was 93.3%.
Then `N#Cc1cccc(-c2c(-c3ccc4ccccc4c3)oc3ccccc3c2=O)c1`, with 60.7%.

The values above are taken from PubChem BioAssay (NCI).
